Experimental data taken from PubChem BioAssay AID1159580 (chemical genetic matrix, 2015).
Screen size: about 5,500 compounds; about 2,000 (36%) were called active. Not shown: some 18% with an inconclusive outcome. The list shows a part of the results. Values without a mark were called inactive. Rule as the data show it: active = normalized growth mostly below about 0.91 (no sharp cut-off); inconclusive = no clear call, values can overlap the other calls; inactive = mostly above about 0.92.

Test: chemical genetic growth profiling, strain panel (AID 1159580);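 also: tested at 20 µM; growth read once vehicle control cultures reached saturation at 30 °C; 1 = growth at the plate median or of vehicle wells; lower values mean less growth of the strain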
Details: S. cerevisiae deletion strains, growth OD

Question: For `COc1cc(OC)c(C(C)=O)c(O)c1C`, which normalized growth (locus YAL021C, strain ccr4, stronger effect = lower value) is on record?
Answer: The normalized growth was 0.991.

Question: What about the normalized growth (locus YAL026C, strain drs2, stronger effect = lower value) of the same compound?
Answer: The normalized growth was 0.908.

Question: What about the normalized growth (locus YAL030W, strain snc1, stronger effect = lower value) of the same compound?
Answer: The normalized growth was 0.953.

Question: And the normalized growth (locus YBL061C, strain skt5, stronger effect = lower value)?
Answer: Its normalized growth is 0.923.

Question: And the normalized growth (locus YBR009C, strain hhf1, stronger effect = lower value)?
Answer: Its normalized growth is 0.88 (active).

Question: And the normalized growth (locus YBR023C, strain chs3, stronger effect = lower value)?
Answer: The normalized growth was 0.905 (active).

Question: And the normalized growth (locus YBR171W, strain sec66, stronger effect = lower value)?
Answer: The normalized growth was 0.945.

Question: And the normalized growth (locus YBR231C, strain swc5, stronger effect = lower value)?
Answer: The normalized growth was 0.934.

Question: What about the normalized growth (locus YBR279W, strain paf1, stronger effect = lower value) of the same compound?
Answer: The normalized growth was 0.951.

Question: And the normalized growth (locus YCL011C, strain gbp2, stronger effect = lower value)?
Answer: The normalized growth was 0.905 (active).

Question: What about the normalized growth (locus YCL016C, strain dcc1, stronger effect = lower value) of the same compound?
Answer: Its normalized growth is 0.956.

Question: What about the normalized growth (locus YCL061C, strain MRC1, stronger effect = lower value) of the same compound?
Answer: Its normalized growth is 0.937.

Question: What about the normalized growth (locus YCL069W, strain vba3, stronger effect = lower value) of the same compound?
Answer: Its normalized growth is 0.942.

Question: And the normalized growth (locus YCR088W, strain abp1, stronger effect = lower value)?
Answer: Its normalized growth is 0.937.

Question: What about the normalized growth (locus YDL005C, strain med2, stronger effect = lower value) of the same compound?
Answer: Its normalized growth is 0.978.

Question: And the normalized growth (locus YDL040C, strain nat1, stronger effect = lower value)?
Answer: The normalized growth was 0.949.

Question: And the normalized growth (locus YDR001C, strain nth1, stronger effect = lower value)?
Answer: The normalized growth was 0.939.

Question: And the normalized growth (locus YDR069C, strain doa4, stronger effect = lower value)?
Answer: Its normalized growth is 0.948.

Question: And the normalized growth (locus YDR137W, strain rgp1, stronger effect = lower value)?
Answer: Its normalized growth is 0.859.

Question: And the normalized growth (locus YDR159W, strain sac3, stronger effect = lower value)?
Answer: The normalized growth was 0.847 (active).

Question: And the normalized growth (locus YDR195W, strain ref2)?
Answer: The normalized growth was 1.13.

Question: And the normalized growth (locus YDR297W, strain sur2, stronger effect = lower value)?
Answer: Its normalized growth is 0.941.

Question: And the normalized growth (locus YDR334W, strain swr1, stronger effect = lower value)?
Answer: Its normalized growth is 0.946.

Question: What about the normalized growth (locus YDR335W, strain msn5, stronger effect = lower value) of the same compound?
Answer: Its normalized growth is 0.95.

Question: What about the normalized growth (locus YDR392W, strain spt3, stronger effect = lower value) of the same compound?
Answer: The normalized growth was 0.758.

Question: And the normalized growth (locus YEL003W, strain gim4, stronger effect = lower value)?
Answer: The normalized growth was 0.923.

Question: What about the normalized growth (locus YEL037C, strain rad23, stronger effect = lower value) of the same compound?
Answer: Its normalized growth is 0.938.

Question: And the normalized growth (locus YEL061C, strain CIN8 (second series), stronger effect = lower value)?
Answer: Its normalized growth is 0.931.

Question: And the normalized growth (locus YER015W, strain faa2, stronger effect = lower value)?
Answer: The normalized growth was 0.955.

Question: And the normalized growth (locus YER016W, strain bim1, stronger effect = lower value)?
Answer: The normalized growth was 0.954.

Question: And the normalized growth (locus YER111C, strain swi4, stronger effect = lower value)?
Answer: The normalized growth was 0.95.

Question: What about the normalized growth (locus YER155C, strain BEM2 (second series), stronger effect = lower value) of the same compound?
Answer: Its normalized growth is 0.735 (active).

Question: What about the normalized growth (locus YFR010W, strain ubp6, stronger effect = lower value) of the same compound?
Answer: Its normalized growth is 0.932.

Question: And the normalized growth (locus YGL167C, strain pmr1, stronger effect = lower value)?
Answer: The normalized growth was 0.945.

Question: And the normalized growth (locus YGL173C, strain kem1, stronger effect = lower value)?
Answer: Its normalized growth is 0.921.

Question: And the normalized growth (locus YGL227W, strain vid30, stronger effect = lower value)?
Answer: Its normalized growth is 0.913 (active).

Question: And the normalized growth (locus YGL240W, strain doc1, stronger effect = lower value)?
Answer: The normalized growth was 0.812 (active).

Question: And the normalized growth (locus YGL253W, strain hxk2, stronger effect = lower value)?
Answer: The normalized growth was 0.935.

Question: What about the normalized growth (locus YHR013C, strain ard1, stronger effect = lower value) of the same compound?
Answer: Its normalized growth is 0.875.

Question: And the normalized growth (locus YHR027C, strain rpn1, stronger effect = lower value)?
Answer: Its normalized growth is 0.969.

Question: What about the normalized growth (locus YHR030C, strain SLT2, stronger effect = lower value) of the same compound?
Answer: Its normalized growth is 0.931.

Question: And the normalized growth (locus YHR079C, strain IRE1, stronger effect = lower value)?
Answer: Its normalized growth is 0.935.

Question: And the normalized growth (locus YHR142W, strain chs7, stronger effect = lower value)?
Answer: The normalized growth was 0.877.

Question: And the normalized growth (locus YJL092W, strain hpr5, stronger effect = lower value)?
Answer: Its normalized growth is 0.946.

Question: What about the normalized growth (locus YJL095W, strain BCK1 (second series), stronger effect = lower value) of the same compound?
Answer: The normalized growth was 0.944.

Question: And the normalized growth (locus YJL095W, strain BCK1, stronger effect = lower value)?
Answer: The normalized growth was 0.927.

Question: And the normalized growth (locus YJL115W, strain asf1, stronger effect = lower value)?
Answer: Its normalized growth is 0.944.

Question: And the normalized growth (locus YJL129C, strain trk1, stronger effect = lower value)?
Answer: Its normalized growth is 0.903.

Question: What about the normalized growth (locus YJL154C, strain vps35, stronger effect = lower value) of the same compound?
Answer: The normalized growth was 0.939.

Question: And the normalized growth (locus YJL164C, strain tpk1, stronger effect = lower value)?
Answer: Its normalized growth is 0.93.

Question: What about the normalized growth (locus YJL166W, strain qcr8, stronger effect = lower value) of the same compound?
Answer: The normalized growth was 0.912.

Question: And the normalized growth (locus YJL187C, strain SWE1, stronger effect = lower value)?
Answer: The normalized growth was 0.945.

Question: And the normalized growth (locus YJR066W, strain TOR1, stronger effect = lower value)?
Answer: Its normalized growth is 0.855.

Question: What about the normalized growth (locus YKL160W, strain elf1, stronger effect = lower value) of the same compound?
Answer: The normalized growth was 0.956.

Question: And the normalized growth (locus YKR026C, strain gcn3, stronger effect = lower value)?
Answer: The normalized growth was 0.93.

Question: What about the normalized growth (locus YKR091W, strain srl3, stronger effect = lower value) of the same compound?
Answer: Its normalized growth is 0.946.

Question: And the normalized growth (locus YLL001W, strain dnm1, stronger effect = lower value)?
Answer: The normalized growth was 0.939.

Question: And the normalized growth (locus YLL026W, stronger effect = lower value)?
Answer: Its normalized growth is 0.953.

Question: What about the normalized growth (locus YLL041C, strain sdh2, stronger effect = lower value) of the same compound?
Answer: The normalized growth was 0.961.

Question: What about the normalized growth (locus YLR027C, strain aat2, stronger effect = lower value) of the same compound?
Answer: The normalized growth was 0.962.

Question: And the normalized growth (locus YLR113W, strain HOG1, stronger effect = lower value)?
Answer: The normalized growth was 0.901.

Question: And the normalized growth (locus YLR221C, strain rsa3, stronger effect = lower value)?
Answer: Its normalized growth is 0.884 (active).

Question: What about the normalized growth (locus YLR258W, strain gsy2, stronger effect = lower value) of the same compound?
Answer: The normalized growth was 0.933.

Question: And the normalized growth (locus YLR262C, strain YPT6 (second series), stronger effect = lower value)?
Answer: Its normalized growth is 0.856 (active).

Question: What about the normalized growth (locus YLR320W, strain mms22, stronger effect = lower value) of the same compound?
Answer: Its normalized growth is 0.87 (active).

Question: And the normalized growth (locus YLR342W, strain FKS1, stronger effect = lower value)?
Answer: The normalized growth was 0.954.

Question: What about the normalized growth (locus YLR357W, strain rsc2, stronger effect = lower value) of the same compound?
Answer: Its normalized growth is 0.942.

Question: What about the normalized growth (locus YLR370C, strain arc18, stronger effect = lower value) of the same compound?
Answer: The normalized growth was 0.938.

Question: What about the normalized growth (locus YLR384C, strain iki3, stronger effect = lower value) of the same compound?
Answer: The normalized growth was 0.974.

Question: What about the normalized growth (locus YML120C, strain ndi1, stronger effect = lower value) of the same compound?
Answer: The normalized growth was 0.889 (active).

Question: What about the normalized growth (locus YMR058W, strain fet3, stronger effect = lower value) of the same compound?
Answer: The normalized growth was 0.908.

Question: And the normalized growth (locus YMR125W, strain sto1, stronger effect = lower value)?
Answer: Its normalized growth is 0.984.

Question: And the normalized growth (locus YMR129W, stronger effect = lower value)?
Answer: The normalized growth was 0.944.

Question: And the normalized growth (locus YMR205C, strain PFK2, stronger effect = lower value)?
Answer: The normalized growth was 0.903.

Question: What about the normalized growth (locus YMR231W, strain pep5, stronger effect = lower value) of the same compound?
Answer: The normalized growth was 0.982.

Question: What about the normalized growth (locus YNL071W, strain lat1, stronger effect = lower value) of the same compound?
Answer: The normalized growth was 0.919.

Question: And the normalized growth (locus YNL183C, strain NPR1, stronger effect = lower value)?
Answer: The normalized growth was 0.887.

Question: What about the normalized growth (locus YNL209W, strain ssb2, stronger effect = lower value) of the same compound?
Answer: Its normalized growth is 0.96.

Question: What about the normalized growth (locus YNL248C, strain rpa49, stronger effect = lower value) of the same compound?
Answer: The normalized growth was 0.917.

Question: What about the normalized growth (locus YNL322C, strain KRE1 (second series), stronger effect = lower value) of the same compound?
Answer: Its normalized growth is 0.927.

Question: What about the normalized growth (locus YNR049C, strain mso1, stronger effect = lower value) of the same compound?
Answer: The normalized growth was 0.937.

Question: And the normalized growth (locus YOR001W, strain rrp6, stronger effect = lower value)?
Answer: The normalized growth was 0.95.

Question: What about the normalized growth (locus YOR070C, strain gyp1, stronger effect = lower value) of the same compound?
Answer: The normalized growth was 0.937.

Question: What about the normalized growth (locus YOR080W, strain dia2, stronger effect = lower value) of the same compound?
Answer: The normalized growth was 0.943.

Question: What about the normalized growth (locus YOR083W, strain WHI5, stronger effect = lower value) of the same compound?
Answer: The normalized growth was 0.942.

Question: What about the normalized growth (locus YOR106W, strain vam3, stronger effect = lower value) of the same compound?
Answer: Its normalized growth is 0.91.

Question: And the normalized growth (locus YOR231W, strain MKK1, stronger effect = lower value)?
Answer: Its normalized growth is 0.96.

Question: And the normalized growth (locus YOR265W, strain rbl2, stronger effect = lower value)?
Answer: The normalized growth was 0.962.

Question: And the normalized growth (locus YOR270C, strain vph1, stronger effect = lower value)?
Answer: The normalized growth was 0.744 (active).

Question: What about the normalized growth (locus YOR290C, strain snf2, stronger effect = lower value) of the same compound?
Answer: Its normalized growth is 0.83 (active).

Question: What about the normalized growth (locus YPL051W, strain arl3, stronger effect = lower value) of the same compound?
Answer: Its normalized growth is 0.972.

Question: And the normalized growth (locus YPL078C, strain atp4, stronger effect = lower value)?
Answer: The normalized growth was 0.908.

Question: And the normalized growth (locus YPL106C, strain sse1, stronger effect = lower value)?
Answer: The normalized growth was 0.9.

Question: And the normalized growth (locus YPL240C, strain hsp82, stronger effect = lower value)?
Answer: Its normalized growth is 0.94.

Question: What about the normalized growth (locus YPL256C, strain CLN2, stronger effect = lower value) of the same compound?
Answer: The normalized growth was 0.91.
